Data: PubChem BioAssay (Tox21)
Calls of active or inactive are those of the source. The call rests on the fitted dose curve; in most records, active means well fitted activation curve with a large enough effect in the repeat runs; inconclusive means weak or mixed curves; inactive means flat fitted curve, though single readings scatter.

experiment: Caspase-3/7 induction in CHO-K1 cells by small molecules, qHTS assay (AID 1346980); details: CHO-K1 caspase-3/7 induction, Caspase-Glo luminescence, 17 h; series mostly up to 92.4 µM; caspase-3/7 activation: at the top concentration; further: nearly all actives have a fitted effect of over 15% in size
Source text: National Center for Advancing Translational Sciences [NCATS]
NIH Chemical Genomics Center [NCGC]
U.S. Environmental Protection Agency [EPA]
National Institutes of Environmental Health Sciences [NIEHS]
National Toxicology Program [NTP]
Apoptosis is a process of programmed cell death and plays a central role in the development of multicellular organisms. It is a highly regulated process and induces cell death by activating caspases, which are the members of cysteine aspartic acid-specific protease (caspase) family. Caspases involved in apoptosis are classified by their mechanism of action as initiator caspases (caspase-2, -8, -9 and -10) and executioner caspases (caspase-3, -6, and -7). Inhibition of apoptosis results in number of cancers, autoimmune diseases, inflammatory diseases and viral infection. To identify small molecule compounds that induce apoptosis, a homogeneous, luminescent Caspase-Glo 3/7 assay was used. Wild type CHO-K1 cells were used to screen Tox21 libraries for identifying caspase-3/7 activity inducers.
CHO-K1 cells were dispensed at 1,500 per well in 5uL of culture medium into white solid bottom 1536-well plates (Corning Life Sciences, Corning, NY) using a Multidrop Combi (Thermo Scientific, Waltham, MA) dispenser. The assay plates were incubated at 37 C and 5% CO2 for 5hr, and then 23nL of compounds dissolved in DMSO and positive control were transferred using a Pintool station (Wako, San Diego, CA). The assay plates were incubated at 37C and 5% CO2 for 17hr. For caspase-3/7 activity read, 4uL of Caspase-Glo 3/7 reagent (Promega Corporation, Madison, WI) was added to each well of the assay plates using Flying Reagent Dispenser (FRD, Aurora Discovery, San Diego, CA) and incubated the assay plates at room temperature for 30min. The luminescence signal was quantified using a ViewLux plate reader (Perkin Elmer, Shelton, CT).
On the % scale 0 is the no-effect control and ±100 the full control effect.

| SMILES | caspase-3/7 activation |
| --- | --- |
| COc1cc(NC(C)CCCN)c2ncccc2c1 (stereo not given) | 0.273% [at 42.5 µM] (inactive) |
| O=P(O)(O)Oc1ccccc1 | -0.0082% (inactive) |
| O=C(O)/C=C/c1ccc(O)c(O)c1 | -1.61% (inactive) |
| C=Cc1ccc(OC(C)=O)cc1 | -1.73% (inactive) |
| COC1CCC=CO1 (stereo not given) | -0.667% (inactive) |
| COC(CC(C)CCCC(C)(C)O)OC (stereo not given) | 0.048% (inactive) |
| CN=C(N)NC(=O)Nc1c(C)cccc1C | 2.9% [at 42.5 µM] (inactive) |
| CC(C)COC(=O)COc1cc(Cl)c(Cl)cc1Cl | 0.177% (inactive) |
| CC(C)(C)C(O)/C=C/c1ccc2c(c1)OCO2 (stereo not given) | -1.37% [at 42.5 µM] (inactive) |
| CC1CCc2nccnc21 (stereo not given) | -0.116% (inactive) |
| CC(=O)OCC(=O)[C@@]1(OC(C)=O)[C@@H](C)C[C@H]2[C@@H]3C[C@H](F)C4=CC(=O)C=C[C@]4(C)[C@@]3(F)[C@@H](O)C[C@@]21C | -0.0137% [at 42.5 µM] (inactive) |
| CCCCC[C@H](O)/C=C/[C@H]1[C@H](O)CC(=O)[C@@H]1C/C=C\CCCC(=O)O | 0.0125% [at 42.5 µM] (inactive) |
| Cc1cc(CCCOc2c(C)cc(-c3noc(C(F)(F)F)n3)cc2C)on1 | 0.0183% [at 42.5 µM] (inactive) |
| CCC(Cl)CC(Cl)C(Cl)C(Cl)C(Cl)C(C)Cl (stereo not given) | -6.38% [at 19 µM] (inactive) |
| COc1ccc(C2C(=O)c3ccccc3C2=O)cc1 | -0.859% [at 42.5 µM] (inactive) |
| CCCCCCOC(=O)CCCCC | -0.0275% (inactive) |
| C=CCOC(=O)COCCC(C)C | 1.08% (inactive) |
| Nc1ccn([C@H]2CS[C@@H](CO)O2)c(=O)n1 | -0.0048% (inactive) |
| CCN(Cc1cccc(S(=O)(=O)O)c1)c1ccc(C(=C2C=CC(=[N+](CC)Cc3cccc(S(=O)(=O)O)c3)C=C2)c2ccc(O)cc2S(=O)(=O)[O-])cc1 | -6.14% [at 42.5 µM] (inactive) |
| CC(C)Cc1ccc(CC(=O)O)cc1 | 0.0941% [at 42.5 µM] (inactive) |

| SMILES | caspase-3/7 activation |
| --- | --- |
| CC1C(C)(C)C2=C(C(=O)CCC2)C1(C)C (stereo not given) | -1.21% (inactive) |
| SCCc1cnccn1 | 0.219% (inactive) |
| CC(=O)OCCC(C)CC(C)(C)C (stereo not given) | -0.712% (inactive) |
| CC(C)c1ccc(C(=O)N=C(N)N)cc1S(C)(=O)=O | 0.553% [at 42.5 µM] (inactive) |
| CNC1CCCN(c2c(F)cc3c(=O)c(C(=O)O)cn(C4CC4)c3c2OC)C1 (stereo not given) | 0.446% [at 42.5 µM] (inactive) |
| Cc1ccc(Cl)cc1N | 11% (inactive) |
| CC1CCCC(=O)C1=O (stereo not given) | 0.245% (inactive) |
| O=C(c1ccccc1)c1ccc(O)cc1 | -1.6% (inactive) |
| C=CC(=O)NC(C)C | 0.789% (inactive) |
| Cc1cc(CCC(=O)OCCOCCOCCOC(=O)CCc2cc(C)c(O)c(C(C)(C)C)c2)cc(C(C)(C)C)c1O | -0.97% (inactive) |
| CNc1c2c(nn1C)CCCC2 | 0.0976% [at 42.5 µM] (inactive) |
| CC(C)OC(=O)c1ccccc1C(=O)OC(C)C | 0.624% (inactive) |
| O=C(NC(Cc1cc(=O)[nH]c2ccccc12)C(=O)O)c1ccc(Cl)cc1 (stereo not given) | 0.435% [at 42.5 µM] (inactive) |
| O=C(O)c1cc(Cl)cc(Cl)c1O | -0.644% (inactive) |
| O=C1NC(=O)c2cccc3cccc1c23 | -0.52% (inactive) |
| CCC(C)(C)C(=O)O | 0.801% (inactive) |
| O=C(O)CCS | -0.565% (inactive) |
| CC(C)(C)NCC(O)COc1cccc2c1C[C@H](O)[C@H](O)C2 (stereo not given in full) | 0.277% [at 42.5 µM] (inactive) |
| N[C@@H](Cc1cc(I)c(O)c(I)c1)C(=O)O | -1.28% [at 42.5 µM] (inactive) |
| CC(=O)Oc1cccc(O)c1 | -0.16% [at 42.5 µM] (inactive) |
